Sampled rows, rich in hits. Any-hit rate of the full collection: about 3.1%.
DENV2 CPE rescue: protects cells from dengue virus 2 cytopathic effect. DENV2-infected cells, cytopathic effect rescue, plate reader. CPE inhibition, % at 9.99 µM. 350,000 tested, 1.7% active. AID 651640; in the data active means CPE inhibition above about 20%, passing the limit was not always enough; inconclusive means no clear call, values can overlap the other calls; tested in BHK-21 cells
RAD54 inh: inhibitors of human RAD54 branch migration. Q92698. RAD54 Holliday junction branch migration, FAM/BHQ fluorescence. inhibition, % at 10.4 µM. 360,000 tested, 0.14% active;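 active means mean normalized replicate activity at least 40 and at least half of replicates scoring 40 or more; inconclusive means only one of the two criteria met; inactive means mean below 40 and under half of replicates reaching 40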;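 further: inhibitors cause a drop in the FAM fluorescence signal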
RAD52 anneal inh: blocks human RAD52 DNA annealing | 360,000 tested, 0.46% active | inhibition, % at 18.7 µM | recombinant RAD52 DNA annealing, FRET fluorescence;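 active means every replicate showing at least 50% inhibition; inconclusive means mean inhibition at least 50% but not in every replicate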
Target sequence (P43351 whole entry, looked up): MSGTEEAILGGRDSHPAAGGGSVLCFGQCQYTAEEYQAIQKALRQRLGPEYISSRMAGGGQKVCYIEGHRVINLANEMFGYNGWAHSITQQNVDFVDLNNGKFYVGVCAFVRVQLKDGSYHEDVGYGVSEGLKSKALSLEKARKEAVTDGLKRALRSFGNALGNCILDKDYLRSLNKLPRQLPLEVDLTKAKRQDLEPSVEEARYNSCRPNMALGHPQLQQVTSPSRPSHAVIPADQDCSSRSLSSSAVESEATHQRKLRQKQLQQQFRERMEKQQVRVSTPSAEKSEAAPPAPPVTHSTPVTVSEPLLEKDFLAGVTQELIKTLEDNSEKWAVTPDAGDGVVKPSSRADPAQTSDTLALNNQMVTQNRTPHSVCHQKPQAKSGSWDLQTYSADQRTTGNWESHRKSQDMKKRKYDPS
GSIS activator: primary screen for activators of insulin secretion dependent on glucose, INS-1E cells, GLuc reporter luminescence | INS-1E GLuc reporter insulin secretion, 2-3 h | activation, % at 16.6 µM | 370,000 tested, 0.61% active | AID 743287;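 active means lowest replicate activation of at least 40%, so every replicate reaches that level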
AF4-AF9 inh: inhibitors of human MLL-AF4/AF9 interaction | P42568 | AlphaScreen, biotin-AF4 peptide binding to FLAG-AF9 | inhibition, % at 10 µM | 350,000 tested, 0.47% active;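 active means every replicate reaching a set inhibition limit, whatever the replicate mean, cut at about 25% in these data; inconclusive means mean inhibition reaches that limit but some replicates miss it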
dFosB act: mouse delta FosB homodimer activation; P13346; purified delta FosB, TAMRA-CDK5 oligo fluorescence polarization; percent of positive-control signal above neutral wells; activation, % at 25 µM; 340,000 tested, 0.99% active; AID 493131;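 active means mean activation above about 17%, with every replicate also reaching it, limit read from the data, passing the limit was not always enough; inconclusive means only one of the two conditions met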
Hits are given with their value; i = inactive; ? = inconclusive; nt = no result given; ! = a repeat was not active.

SMILES	DENV2 CPE rescue	RAD54 inh	RAD52 anneal inh	GSIS activator	AF4-AF9 inh	dFosB act
CCc1ccc(NC(=O)COc2ccc3c(c2)OCO3)cc1	47	i	i	i	i	i
N#Cc1ccc(-c2ccc(C3[C@@H]4CN(C(=O)c5ccc6c(c5)OCO6)C[C@H]3N4)cc2)cc1 (stereo partly specified)	i	nt	56!	i	i	nt
COc1ccc(CCN(C)C(=O)CCNS(=O)(=O)c2ccccc2C(F)(F)F)cc1OC	i	i	i	41	i	i
CC(C)NC(=O)Nc1ccc2c(c1)C(=O)N([C@H](C)CO)C[C@H](C)[C@@H](CN(C)C(=O)NC(C)C)OCCCC[C@H](C)O2	i	i	i	i	i	nt
Cc1ccc(S(=O)(=O)Nc2cc(=O)[nH]c(SCc3ccc(Cl)cc3)n2)cc1	i	i	i	i	i	i
COc1cccc(-c2ccc([C@@H]3[C@H]4CN(CC5CC5)CCCCN4[C@H]3CO)cc2)c1	58	i	i	i	i	nt
O=C1CC(c2ccccc2)Oc2cc(O)cc(O)c21 (stereo unspecified)	69.9	i	i	nt	i	i
Cc1ccccc1-c1cnc2c(c1)C(=O)N([C@H](C)CO)C[C@H](C)[C@H](CN(C)C(=O)CC1CC1)O2	i	i	i	i	i	nt
O=C1C2CCCN2C(c2ccc(F)cc2)N1c1ccc(Cl)cc1 (stereo unspecified)	i	i	i	i	i	i
Cc1cccc(S(=O)(=O)N2CCCCN3[C@H](CO)[C@H](c4ccc(-c5ccccc5)cc4)[C@H]3C2)c1	i	i	i	nt	i	nt
COc1ccc2c3c([nH]c2c1)[C@@H](CO)N(C(=O)CN(C)C)CC31CN(CC2CC2)C1	i	nt	56	i	i	nt
COc1ccc(NC(=O)N(C)C[C@H]2Oc3c(NS(=O)(=O)c4cn(C)cn4)cccc3C(=O)N([C@@H](C)CO)C[C@@H]2C)cc1	26	i	i	i	i	nt
C[C@H](O)C#Cc1cnc2c(c1)C(=O)N([C@@H](C)CO)C[C@@H](C)[C@@H](CN(C)C(=O)c1ccccc1F)O2	i	i	i	i	i	nt
CCS(=O)(=O)N[C@@H]1C=C[C@H](CC(=O)NCc2ccc(Cl)cc2)O[C@H]1CO	i	i	i	i	i	nt
N#Cc1cccc(-c2ccc(C3[C@@H]4CN(C(=O)c5cccnc5)C[C@H]3N4)cc2)c1 (stereo partly specified)	84!	nt	nt	i	nt	nt
COc1ccc(OC)c(Nc2nc(-c3cccs3)cs2)c1	nt	i	nt	i	nt	i
CCNC(=O)C[C@@H]1CC[C@H]2[C@@H](COc3ccc(NC(=O)c4cccc(OC)c4)cc3C(=O)N2C)O1	i	i	i	i	i	nt
O=C(NS(=O)(=O)c1ccccc1[N+](=O)[O-])[C@H]1O[C@@H](n2ccc(=O)[nH]c2=O)[C@H](O)[C@@H]1O	i	nt	i	i	nt	nt
C[C@@H]1CN([C@@H](C)CO)C(=O)Cc2cc(NC(=O)Nc3ccc(C(F)(F)F)cc3)ccc2O[C@H]1CN(C)CC1CC1	i	i	i	i	i	nt
COc1cc2nc(N3CCN(c4cc(C)ccc4C)CC3)nc(N)c2cc1OC	i	i	i	221	i	79
C[C@@H]1CCCCO[C@H](CN(C)C(=O)NC2CCCCC2)[C@H](C)CN([C@@H](C)CO)C(=O)c2cc(NC(=O)Nc3ccc(C(F)(F)F)cc3)ccc2O1	64.5	i	i	i	i	nt
COc1cccc(-c2cnc3c(NC=O)cc(-c4ccncc4)cn23)c1	65.2	i	i	i	i	nt
COc1ccc(N(C(=O)c2snc(C(N)=O)c2N)C(C(=O)NCc2ccccc2)c2ccc(O)cc2)cc1 (stereo unspecified)	i	i	i	i	i	i
COc1ccc(NC(=O)Nc2ccc3c(c2)C(=O)N([C@H](C)CO)C[C@H](C)[C@@H](CN(C)Cc2ccc(C(F)(F)F)cc2)O3)cc1	20	i	i	i	i	nt
Cc1ccccc1S(=O)(=O)N1C[C@@H](O)COC[C@H]2O[C@H](CC(=O)N3CCN(C)CC3)CC[C@@H]21	i	i	i	i	i	nt
SMILES	DENV2 CPE rescue	RAD54 inh	RAD52 anneal inh	GSIS activator	AF4-AF9 inh	dFosB act
O=C(C[C@@H]1CC[C@@H]2[C@H](COC[C@@H](O)CN2Cc2ccc(Oc3ccccc3)cc2)O1)N1CCCCC1	24	i	i	i	i	nt
COc1ccc(NC(=O)Nc2ccc3c(c2)C(=O)N([C@H](C)CO)C[C@H](C)[C@@H](CN(C)C(=O)C2CCCCC2)OCCCC[C@@H](C)O3)cc1	31.8	i	i	i	i	nt
CN1CCN(C(=O)C[C@H]2CC[C@H]3[C@@H](COC[C@@H](O)CN3S(=O)(=O)c3cccc(Cl)c3)O2)CC1	76	i	i	i	i	nt
CO[C@H](CN(C)S(=O)(=O)c1ccc(Cl)cc1)[C@H](C)CN(C(=O)Nc1ccccc1F)[C@@H](C)CO	i	i	i	i	i	nt
COc1ccc(CCNC(=O)c2cc(S(=O)(=O)N3CCc4ccccc43)ccc2F)cc1OC	i	i	i	i	i	nt
O=C(C[C@H]1C[C@H]2c3cc(NC(=O)NC4CCCCC4)ccc3O[C@H]2[C@@H](CO)O1)NCC(F)(F)F	i	i	i	i	i	nt
CC(=O)Nc1ccc(OCCC[n+]2ccccc2)cc1	i	nt	i	nt	31	i
CN1C[C@@H]2[C@H](c3ccccc31)[C@H](CO)N2C(=O)C1CCCC1	nt	i	nt	i	i	nt
COc1ccc(NC(=O)N(C)C[C@H]2Oc3c(NS(=O)(=O)c4ccc(OC)cc4)cccc3C(=O)N([C@H](C)CO)C[C@@H]2C)cc1	28!	i	i	i	i	i
Cc1cccc(S(=O)(=O)N2CCCCN3[C@H](CO)[C@H](c4ccc(-c5ccncc5)cc4)[C@@H]3C2)c1	33	i	i	i	i	nt
CN(C)CC(=O)N1[C@H](CO)[C@@H](c2ccc(C#CC3CCCC3)cc2)[C@@H]1C#N	34.1	i	i	i	i	nt
COC(=O)c1c(NC(=O)CSc2ncnc3c2cnn3-c2ccccc2Cl)sc2c1CCCC2	nt	nt	nt	nt	nt	i
CCC(=O)Nc1ccc2c(c1)OC[C@@H](C)N(C(C)=O)C[C@H](C)[C@H](OC)CN(C)C2=O	27.4	i	i	i	i	nt
Cc1cccc(N(CC(=O)NC(C)(C)C)C(=O)CNC(=O)c2cccs2)c1C	44	nt	i	i	i	i
O=C(C[C@H]1C=C[C@@H](NS(=O)(=O)c2ccccc2)[C@@H](CO)O1)N1CCC(Cc2ccccc2)CC1	i	nt	i	i	i	nt
Cc1ccc(C(=O)Nc2cccc(-c3cnc4ccccc4n3)c2)cc1	nt	i	nt	nt	nt	i
CC(=O)c1ccc(OCC(=O)NC2CCCCCC2)cc1	i	i	i	i	i	i
Cc1cc(C)cc(OCC(=O)N/N=C/c2ccco2)c1	i	i	i	nt	i	i
CCCNC(=O)Cn1sc2nc(C)cc(C)c2c1=O	i	nt	i	94	i	i
C[C@@H]1CN([C@H](C)CO)C(=O)Cc2cc(NC(=O)c3ccncc3)ccc2O[C@H]1CN(C)C	i	i	i	i	i	nt
Cc1cc(C)c(C(=O)N(C)C2CCCN(Cc3ccccc3F)C2)o1 (stereo unspecified)	37	i	i	i	i	i

Bioassay records from PubChem.
